Results published in PubChem BioAssay (NCI).
About 83,000 compounds went through this panel and 20% of them were active in at least one assay; those are over-represented in the sample as a whole.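 How to read the values: 0–100, growth inhibition (40 = 60% inhibited); 0, no net growth; -100 to 0, cell death (-40 = 40% of starting cells died; -100 = all dead).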 Activity calls are given as the source filed them. The calls were made as follows: active = growth percent below 10; inactive = the rest.

What was measured:
Assay in all cases: NCI-60 one-dose screen, 48 h (100 = growth as untreated, 0 = no growth, -100 = all killed)
Conditions in all cases: 10 µM unless noted
SK-MEL-2 melanoma = test system: SK-MEL-2 melanoma
SN12C renal = test system: SN12C renal
UO-31 renal = test system: UO-31 renal
TK-10 renal = test system: TK-10 renal
ACHN renal = test system: ACHN renal
CAKI-1 renal = test system: CAKI-1 renal
A498 renal = test system: A498 renal
CCRF-CEM leukemia = test system: CCRF-CEM leukemia
MOLT-4 leukemia = test system: MOLT-4 leukemia

Measured: growth

CCN(CC)CCSc1c2ccc(Cl)cc2nc2ccc(OC)cc12
inactive: SK-MEL-2 melanoma 100% | SN12C renal 90.1% | UO-31 renal 88.5% | TK-10 renal 84.1% | ACHN renal 87.6% | CAKI-1 renal 91.3% | A498 renal 100% | CCRF-CEM leukemia 12.7% | MOLT-4 leukemia 48.1%

O=c1oc2c([nH]c3ccc4ccccc4c32)c2ccccc12
inactive: SK-MEL-2 melanoma 107% | SN12C renal 106% | UO-31 renal 128% | TK-10 renal 127% | ACHN renal 110% | CAKI-1 renal 109% | A498 renal 106% | CCRF-CEM leukemia 97.6% | MOLT-4 leukemia 85.2%

CCN1C(=O)N(CC)C2C1NN=c1s/c(=C\c3cccc(F)c3)c(=O)n12 (stereo not given)
inactive: SK-MEL-2 melanoma 51.5% | SN12C renal 31.5% | UO-31 renal 50.8% | TK-10 renal 61.8% | ACHN renal 29.1% | CAKI-1 renal 40.8% | MOLT-4 leukemia 19.1%
active: A498 renal -15.3%

NC(CC(N)C(=O)O)C(=O)O (stereo not given)
inactive: SK-MEL-2 melanoma 98.6% | SN12C renal 93.8% | UO-31 renal 94.8% | TK-10 renal 110% | ACHN renal 95.7% | CAKI-1 renal 97% | A498 renal 108% | MOLT-4 leukemia 107%

O=S(=O)(O)CCl
inactive: SK-MEL-2 melanoma 104% | SN12C renal 98.8% | UO-31 renal 91.6% | TK-10 renal 92% | ACHN renal 103% | CAKI-1 renal 103% | A498 renal 111% | MOLT-4 leukemia 99.4%

Cc1ccc(C2=NN(c3ccc(S(N)(=O)=O)cc3)C(c3cn(-c4ccccc4)nc3-c3ccccc3)C2)cc1 (stereo not given)
inactive: SK-MEL-2 melanoma 90% | SN12C renal 30.7% | UO-31 renal 30.2% | TK-10 renal 84.2% | ACHN renal 93% | CAKI-1 renal 94.7% | CCRF-CEM leukemia 40.3% | MOLT-4 leukemia 18.7%
active: A498 renal -5.87%

C=C1C(=O)O[C@H]2[C@H](O)[C@@H](C)CCC/C(C)=C/CC[C@@]3(C)O[C@@H]3C[C@@H]12
inactive: SK-MEL-2 melanoma 90.4% | SN12C renal 91.2% | UO-31 renal 77.4% | TK-10 renal 81% | ACHN renal 96% | CAKI-1 renal 74.8% | A498 renal 91.8% | CCRF-CEM leukemia 79.5% | MOLT-4 leukemia 78.6%

Cc1ccc(S(=O)(=O)OC2COCOC2C(OS(=O)(=O)c2ccc(C)cc2)C2OCOCC2OS(=O)(=O)c2ccc(C)cc2)cc1 (stereo not given)
inactive: SK-MEL-2 melanoma 104% | SN12C renal 91.3% | UO-31 renal 95.8% | TK-10 renal 101% | ACHN renal 105% | CAKI-1 renal 105% | A498 renal 95.9% | CCRF-CEM leukemia 100% | MOLT-4 leukemia 90.1%

NC(=O)NC(=O)/C=C/C(=O)OCCCl
inactive: SK-MEL-2 melanoma 113% | SN12C renal 104% | UO-31 renal 89.2% | TK-10 renal 72.1% | ACHN renal 79.9% | CAKI-1 renal 99.6% | A498 renal 103% | MOLT-4 leukemia 96.9%

CC(=O)Nc1nc(C(=O)N2N=C(C)/C(=C/c3cccs3)C2=O)cs1
inactive: SK-MEL-2 melanoma 98.4% | SN12C renal 110% | UO-31 renal 84% | TK-10 renal 107% | ACHN renal 113% | CAKI-1 renal 98.6% | A498 renal 115% | CCRF-CEM leukemia 92.4% | MOLT-4 leukemia 79.1%

CCCCCCCCCCCCCCCCC(Br)C(=O)O (stereo not given)
inactive: SK-MEL-2 melanoma 94.4% | SN12C renal 102% | UO-31 renal 87.9% | TK-10 renal 116% | ACHN renal 96.6% | CAKI-1 renal 101% | A498 renal 94.7% | MOLT-4 leukemia 97.5%

COC12CC(=O)C(C(C)=O)=C(O)C1(C)c1c(O)c(C)c(O)c(C(C)=O)c1O2 (stereo not given)
inactive: SK-MEL-2 melanoma 41.9% | SN12C renal 49.1% | UO-31 renal 48.9% | TK-10 renal 78.4% | ACHN renal 77.9% | CAKI-1 renal 71.5% | A498 renal 61.1% | CCRF-CEM leukemia 47.2% | MOLT-4 leukemia 75.3%

COc1ccc(-n2cnc3c(sc4ncc(Cl)cc43)c2=O)cc1
inactive: SK-MEL-2 melanoma 120% | SN12C renal 101% | TK-10 renal 89.9% | ACHN renal 82.1% | CAKI-1 renal 86.6% | A498 renal 76.8% | MOLT-4 leukemia 96.6%
active: UO-31 renal 5.62%

CN1C(=O)[C@H]2c3c1cccc3[C@@]13NC(=O)O[C@H]1[C@H](CCC3(C)C)C2(C)C
inactive: SK-MEL-2 melanoma 92.8% | SN12C renal 93.3% | UO-31 renal 84.6% | TK-10 renal 87.2% | ACHN renal 94.2% | CAKI-1 renal 94.4% | A498 renal 107% | CCRF-CEM leukemia 94.5% | MOLT-4 leukemia 79.4%

CC1Cc2c(N(C)C)ncnc2N(C)c2ccc(Cl)cc21 (stereo not given)
inactive: SK-MEL-2 melanoma 27.3% | SN12C renal 47.9% | UO-31 renal 59.4% | TK-10 renal 31.8% | ACHN renal 47.1% | CAKI-1 renal 25.1% | CCRF-CEM leukemia 18.1% | MOLT-4 leukemia 28.2%
active: A498 renal -12.5%

COc1ncc(-c2ccc3ncnc(Nc4cccc(Cl)c4)c3c2)cc1NS(=O)(=O)CCN1CCOCC1
inactive: SN12C renal 10.1% | CCRF-CEM leukemia 22.5%
active: SK-MEL-2 melanoma -1.15% | UO-31 renal -8.52% | TK-10 renal -19.6% | ACHN renal 7.46% | CAKI-1 renal 1.1% | A498 renal -35.9% | MOLT-4 leukemia 2.58%

COc1cc(NCCN=C(N)NC(N)=NC(C)C)c2ncccc2c1
inactive: SN12C renal 74.8% | UO-31 renal 81.7% | TK-10 renal 110% | ACHN renal 94.1% | CAKI-1 renal 95.3% | A498 renal 91.2% | MOLT-4 leukemia 67.5%
active: SK-MEL-2 melanoma -14.2%

COC(=O)C(CC(=O)c1ccc(-c2ccccc2)cc1)c1ccccc1 (stereo not given)
inactive: SK-MEL-2 melanoma 69.4% | SN12C renal 64.2% | UO-31 renal 53.8% | TK-10 renal 68% | ACHN renal 41.3% | CAKI-1 renal 44.3% | A498 renal 41.7% | CCRF-CEM leukemia 49.4% | MOLT-4 leukemia 47.3%

Cc1cc(Nc2nc(-c3ccc(F)cc3)nc3ccccc23)n[nH]1
inactive: SK-MEL-2 melanoma 27.7% | SN12C renal 61.6% | UO-31 renal 32% | TK-10 renal 32.6% | ACHN renal 39.4% | CCRF-CEM leukemia 44.5% | MOLT-4 leukemia 64.1%
active: CAKI-1 renal -7.57% | A498 renal 1.89%

COc1cccc(NC(=O)c2sc3nc4c(cc3c2N)CCCC4)c1
inactive: SK-MEL-2 melanoma 33.7% | SN12C renal 58.9% | UO-31 renal 40% | TK-10 renal 55.7% | ACHN renal 44.2% | CAKI-1 renal 31% | A498 renal 17.6% | CCRF-CEM leukemia 13.6% | MOLT-4 leukemia 17.8%

CCC(C)NCC(=O)O (stereo not given)
inactive: SK-MEL-2 melanoma 85.6% | SN12C renal 110% | UO-31 renal 98.4% | TK-10 renal 107% | ACHN renal 97.7% | CAKI-1 renal 97.7% | A498 renal 107% | MOLT-4 leukemia 106%

Cc1ccc(C2=NN(c3ccc(S(=O)(=O)NC(=O)NCc4ccccc4)cc3)C(c3ccc(N(C)C)cc3)C2)c(C)c1 (stereo not given)
inactive: SK-MEL-2 melanoma 40.9% | SN12C renal 46.5% | UO-31 renal 38.3% | TK-10 renal 66.5% | ACHN renal 44.7% | CAKI-1 renal 47.7% | A498 renal 51% | CCRF-CEM leukemia 42% | MOLT-4 leukemia 23.1%

CCn1cc(C(=O)O)c(=O)c2cc(F)c(N3CCN(S(=O)(=O)c4cccc5ccccc45)CC3)cc21
active: SK-MEL-2 melanoma 8.82% | UO-31 renal -19.7% | ACHN renal -3.57% | CAKI-1 renal 0.945% | A498 renal -0.385% | MOLT-4 leukemia 8.41%
inactive: SN12C renal 11.9% | TK-10 renal 26% | CCRF-CEM leukemia 12.1%

O=C(Nc1ccc(Br)c(Cl)c1)c1cc(F)ccc1O
inactive: TK-10 renal 21.3%
active: SK-MEL-2 melanoma -32.6% | SN12C renal 5.56% | UO-31 renal -1.56% | ACHN renal 0.577% | CAKI-1 renal -48.8% | CCRF-CEM leukemia 6.75% | MOLT-4 leukemia -23%

O=S(=O)(NCCCNc1nccc(-c2c(-c3ccccc3)nc3sccn23)n1)c1ccc(F)cc1
inactive: SK-MEL-2 melanoma 53.8% | SN12C renal 44.1% | UO-31 renal 24.9% | TK-10 renal 72.7% | ACHN renal 26.6% | CAKI-1 renal 33.1% | CCRF-CEM leukemia 31.2% | MOLT-4 leukemia 38.4%

COc1ccc(C2SCC(=O)N2NC(=O)c2ccc(NC(=O)c3ccccn3)cc2)cc1OC (stereo not given)
inactive: SK-MEL-2 melanoma 94.5% | SN12C renal 97.3% | UO-31 renal 89.7% | TK-10 renal 90.1% | ACHN renal 99.2% | CAKI-1 renal 96.9% | CCRF-CEM leukemia 101% | MOLT-4 leukemia 92.1%

NS(=O)(=O)c1ccc(NCC(=O)Nc2ccc(-c3nc4ccccc4s3)cc2)cc1
inactive: SK-MEL-2 melanoma 87.8% | SN12C renal 47.8% | UO-31 renal 74.4% | TK-10 renal 106% | ACHN renal 105% | CAKI-1 renal 92.9%
active: CCRF-CEM leukemia 6.24% | MOLT-4 leukemia 6.23%

Cc1cccc(-n2c(C)nc3ccc(NC(=O)NCCCl)cc3c2=O)c1
active: CCRF-CEM leukemia -43.7%
inactive: SK-MEL-2 melanoma 114% | SN12C renal 107% | UO-31 renal 94.2% | TK-10 renal 99.6% | ACHN renal 111% | CAKI-1 renal 97.6% | MOLT-4 leukemia 105%

O=C(CCl)NCCNc1nccc(Nc2ccc(S(=O)(=O)Nc3ccccn3)cc2)n1
inactive: SK-MEL-2 melanoma 32.8% | SN12C renal 13.5% | UO-31 renal 47.4% | TK-10 renal 50% | ACHN renal 25.6% | CAKI-1 renal 10.3% | CCRF-CEM leukemia 12.3% | MOLT-4 leukemia 23.8%

COc1ccc(OC)c(-c2ccc(-c3ccccc3N)c3[nH]c4ccccc4c23)c1
inactive: SK-MEL-2 melanoma 77.1% | SN12C renal 87.6% | UO-31 renal 58.4% | TK-10 renal 103% | ACHN renal 80.7% | CAKI-1 renal 73% | CCRF-CEM leukemia 103% | MOLT-4 leukemia 56.4%
